Bioassay records from PubChem.
GPR151 activ = activators of human GPR151, primary screen, cell-based, PathHunter beta-arrestin, luminescence; AID 1508602, 2020; activation, % at 11.2 µM; PathHunter beta-arrestin GPR151 cells; 650,000 tested, 1% active; in the data active = activation above about 4.9%;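 also: 0% = median of compound wells and 100% = cells with positive control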
Target sequence (Q8TDV0 whole entry, looked up): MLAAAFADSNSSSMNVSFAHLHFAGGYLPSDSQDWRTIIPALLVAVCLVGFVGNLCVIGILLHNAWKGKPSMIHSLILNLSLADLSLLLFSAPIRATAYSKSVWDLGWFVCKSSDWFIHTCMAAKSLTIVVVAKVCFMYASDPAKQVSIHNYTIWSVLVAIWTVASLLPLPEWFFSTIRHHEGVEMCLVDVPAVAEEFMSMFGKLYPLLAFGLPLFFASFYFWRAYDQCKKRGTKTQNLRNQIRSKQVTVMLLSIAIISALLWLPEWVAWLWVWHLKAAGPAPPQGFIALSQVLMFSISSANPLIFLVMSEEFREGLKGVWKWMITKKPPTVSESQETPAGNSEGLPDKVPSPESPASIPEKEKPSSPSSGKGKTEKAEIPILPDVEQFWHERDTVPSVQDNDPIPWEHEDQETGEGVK
MITF inh = MITF inhibitors, primary screen, biochemical, AlphaScreen, human; 650,000 tested, 0.91% active; AlphaScreen MITF homodimerization, bead proximity signal; Microphthalmia-associated transcription factor (Homo sapiens), O75030; inhibition, % at 2.6 µM; in the data active = inhibition above about 50%;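 also: 0% = vehicle wells with protein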
FBW7 act = FBW7 E3 ligase activators, primary screen, biochemical, AlphaScreen, human; AlphaScreen FBW7–phospho-cyclin E peptide binding, activator screen; normalized activity (activation), % at 26.1 µM; 650,000 tested, 0.13% active; in the data active = normalized activity above about 1.9%;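 also: purified mutant Fbw7 with reduced substrate affinity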
TEAD-YAP block = TEAD-YAP interaction inhibition, primary screen, TEAD-YAP interaction inhibitor project, luminescence, HEK-TIYL cells. TEAD-Gal4/YAP UAS-luciferase luminescence. inhibition, % at 9.12 µM. 640,000 tested, 1.4% active; in the data active = inhibition above about 32%;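 also: 0% = median of test compound wells and 100% = reference inhibitor wells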
MITF inh conf = MITF inhibitors, retest of hits, confirmation, biochemical, AlphaScreen, triplicate | inhibition, % at 2.6 µM | AlphaScreen MITF homodimerization, biotin/His-MITF beads | AID 1259372, 2018 | shares compounds with MITF inh | 4,700 tested, 16% active;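 active = inhibition above a cutoff derived from the DMSO control wells, cut at about 28% in these data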;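 also: 0% = MITF dimer wells with DMSO only; inhibitors lower the bead chemiluminescence by keeping MITF from dimerizing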
AS interf DR = AlphaScreen optical interference compounds, dose response, counter-screen, biochemical, HTS; shares compounds with MITF inh; AlphaScreen optical interference counterscreen, cell-free; IC50, µM; 480 tested, 6% active; AID 1259373, 2018; call rule not given here
AS interf ctr = AlphaScreen optical interference compounds, counter-screen for MITF inhibitor project, biochemical, triplicate | shares compounds with MITF inh | LysRS AlphaScreen counterscreen, signal interference | inhibition, % at 2.6 µM | 4,700 tested, 7.6% active;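 active = inhibition above a cutoff derived from the DMSO control wells, cut at about 30% in these data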
The depositor's hits bear a star; / = not tested or not shown; ! = not active in a repeat. Sampled rows, rich in hits. Any-hit rate of the full collection: about 3.5%.

SMILES | GPR151 activ | MITF inh | FBW7 act | TEAD-YAP block | MITF inh conf | AS interf ctr | others
CCN1CCN(CC(=O)NCc2ccco2)CC1 | 0 | 80* | 0 | 9 | 13 | 4
COC(=O)c1ccc(OCC2NCCc3cc(OC)c(OC)cc32)cc1 (centres undefined) | 1 | -7 | 0 | -9 | / | /
Cc1cc(C(=O)N/N=C/c2ccc(O)c(O)c2O)c(C)n1-c1ccccc1 | 1 | 39 | -1 | 7 | / | /
O=C(NCc1ccccc1)C1CC12CCN(C(=O)CCCc1cccs1)CC2 (centres undefined) | 1 | 62* | 0 | -33 | 1 | 7
COc1cc(C)ccc1OCCCCN1CCNCC1 | 0 | 63* | 0 | 2 | 6 | 0
C[C@H](CCC(=O)O)[C@H]1CC[C@H]2[C@@H]3[C@H](O)C[C@@H]4C[C@H](O)CC[C@]4(C)[C@H]3C[C@H](O)[C@]12C | 1 | -4 | 0 | 2 | / | /
O=S(=O)(Nc1ccc(Oc2ccccc2)cc1)c1ccc2ccccc2c1 | 1 | 4 | 1 | -7 | / | /
O=C(Nc1c2c(nn1-c1cccc(Cl)c1)CSC2)c1ccc(Br)o1 | 1 | 53* | 0 | 8 | 2 | -2
Cc1ccc(NC(=O)CN2C(=O)C(C)(C)Oc3ccc(C(=O)NC4CCCC4)cc32)c(C)c1 | 1 | 7 | 0 | -10 | / | /
CN(C)CCNc1nc(C2COc3ccccc3O2)nc2ccc(-c3cn[nH]c3)cc12 (centres undefined) | -2 | 52*! | 1 | -9 | 64* | -12 | AS interf DR=>6.5
COc1ccc(S(=O)(=O)N2CCC(N3CCN(c4ccccc4F)CC3)CC2)cc1 | 0 | 52* | 0 | 9 | 7 | -1
O=C(O)c1cc2ncc(-c3n[nH]c(-c4cnc5cc(C(=O)O)nn5c4)c3[N+](=O)[O-])cn2n1 | 1 | 68* | -1 | -9 | 58* | -15 | AS interf DR=>6.5
CN(C)c1ccc(CN(C(=O)c2ccccc2[N+](=O)[O-])C2CCS(=O)(=O)C2)cc1 (centres undefined) | -1 | 20 | 0 | -8 | / | /
O=S(=O)(c1ccc(F)cc1)N1CCN(Cc2ccncc2)CC1 | -1 | 73* | 0 | 0 | 13 | 19
COc1ccc2c(C=Nc3ccccc3)c(O)n(Cc3ccccc3)c(=O)c2c1 | 0 | -8 | 0 | 5 | / | /
CC1=CC2=NC(=O)/C(=C\c3cc(C)n(-c4cccc(F)c4)c3C)C(=N)N2O1 | 0 | -2 | 0 | 7 | / | /
OCCN(CCO)c1ncnc2sc3c(c12)CCCC3 | 0 | 68* | 0 | -1 | 8 | 15
O=C(O)c1ccccc1 | 0 | -4 | 0 | -1 | / | /
Cn1c(CN2CCOCC2)nc(=O)c2ccccc21 | 0 | 53* | 0 | -2 | 1 | -6
COc1ccc(C(C)=O)cc1CSc1nc(NC2CCCCC2)c2ccccc2n1 | 1 | 80* | 0 | -2 | 0 | -1
Cc1ccc(N2CC(NC(=O)Nc3nccs3)CC2=O)cc1 (centres undefined) | 2 | 8 | 0 | 5 | / | /
CC(=O)N1CCOc2cc(S(=O)(=O)N3CCCc4ccccc43)ccc21 | 1 | 4 | 0 | 7 | / | /
CCc1ccc(NC(=O)N[C@H]2C[C@H]3C(=O)N[C@@H](Cc4ccccc4)C(=O)N3C2)cc1 | -1 | 23 | 1 | 5 | / | /
O=C(Cc1ccc(Cl)cc1)Nc1ccc(C(=O)N2CCCCC2)cc1 | 1 | 1 | 0 | -22 | / | /
C=CCN1CCN(C(=O)c2c(-c3ccccc3)nn(-c3ccccc3)c2C)CCC1=O | -1 | 9 | 1 | 11 | / | /
SMILES | GPR151 activ | MITF inh | FBW7 act | TEAD-YAP block | MITF inh conf | AS interf ctr | others
COc1ccc(NC(=O)C2(N(Cc3ccccc3)C(=O)Cc3nc(N)n[nH]3)CCCCC2)cc1 | -2 | 22 | 0 | -6 | / | /
Cc1ccccc1OCC(=O)N/N=C/c1c(C)[nH]c2ccccc12 | 0 | 15 | 0 | 1 | / | /
CCCc1nn(CC(=O)NCc2cccs2)c(=O)c2cc3ccsc3n12 | 0 | -2 | 0 | 0 | / | /
O=C(Nc1ccc2oc(-c3cc(Br)ccc3Cl)nc2c1)c1cccc(Cl)c1 | 2 | -5 | 0 | -4 | / | /
COc1cc(CN2CCSCC2)ccc1OCc1ccccc1 | 1 | 53* | 0 | -50 | 14 | 24
COc1ccc(C(=O)N2CCN(Cc3c[nH]c4ccccc34)CC2)cc1 | 0 | 76* | 0 | 16 | -12 | -6
Oc1ccc(CN2CCN(c3ccccc3)CC2)c2cccnc12 | 0 | 31 | 0 | 5 | / | /
COc1ccc(C(=O)N2CCN(Cc3cc(OC)c(OC)c(OC)c3)CC2)cc1 | -1 | 72* | 1 | -9 | 5 | -1
O=C1COc2ccc(C(=O)COC(=O)C3CCCCC3)cc2N1 | 3 | 3 | 0 | 5 | / | /
CCOc1ccccc1NC(=O)C(C)Oc1ccccc1 (centres undefined) | 0 | -13 | 0 | -1 | / | /
COc1ccccc1CNC(=O)CC(=O)Nc1ccc2nc3n(c(=O)c2c1)CCCCC3 | -1 | 3 | 0 | -3 | / | /
C=CCc1cccc(/C=N/NC(=O)c2cccnc2)c1O | 1 | 11 | -1 | 14 | / | /
CC1CC(C)CN(C(=O)c2cccc3c2-c2ccccc2C3=O)C1 (centres undefined) | -1 | 66* | 0 | -9 | 5 | -4
COc1ccc(S(=O)(=O)N2CCN(Cc3cc(OC)c(OC)c(OC)c3)CC2)cc1 | -2 | 56* | 0 | 1 | -1 | 9
Cc1cc2c(cc1S(=O)(=O)C(C)CC(=O)NCc1ccc(Cl)cc1)OCC(=O)N2 (centres undefined) | -1 | -7 | 0 | 3 | / | /
O=C(CCCC[C@@H]1SC[C@@H]2NC(=O)N[C@@H]21)NCCCC[C@H](NC(=O)CCN1C(=O)C=CC1=O)C(=O)O | -2 | 124* | / | / | 124* | 101*
COc1cccc(CN2CCNC(=O)C2CC(=O)NCC2CCOCC2)c1 (centres undefined) | 1 | -11 | 0 | -5 | / | /
N#Cc1ccc(-c2ccc(F)cc2)nc1SCC(=O)NC1CC1 | 1 | 52* | 0 | 5 | -3 | 3
O=C(Nc1ccc2c(c1)OCO2)c1cnc(NCCN2CCOCC2)s1 | -2 | 52* | 0 | -9 | 2 | 10
Cc1[nH]c2ccccc2c1C(c1cccs1)N1CCOCC1 (centres undefined) | -2 | 2 | 0 | -8 | / | /
O=C(CNCCc1ccccc1)Nc1ccccc1N1CCOCC1 | 0 | 51* | 0 | -11 | 6 | 12
COc1ccc(CNC(=O)c2c(O)c3c([nH]c2=O)CCCC3)cc1 | -1 | 51* | 1 | -4 | 7 | 15
